Our source for the growth values is PubChem BioAssay (NCI).

Structures are written as SMILES. About 83,000 compounds went through this panel and 20% of them were active in at least one assay; those are over-represented in the sample as a whole.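 Cell lines were cultured in 96-well plates, exposed to a single compound concentration, and assessed for percent growth 48 hours later.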 Values without a mark were called inactive. Activity calls are given as the source filed them. Rule for the calls: active = growth percent below 10; inactive = the rest.

Some test systems named below: HCT-15 colon; HT29 colon; SNB-75 CNS; SNB-19 CNS; U251 CNS; PC-3 prostate; UACC-62 melanoma; LOX IMVI melanoma; SK-MEL-28 melanoma.
Holding throughout (assay): NCI-60 one-dose screen, 48 h (100 = growth as untreated, 0 = no growth, -100 = all killed)
What all share (details): 10 µM unless noted

Take `CCN(CC)c1ccc(/C=N/NC(=O)c2ccccc2Nc2ccnc(C(F)(F)F)c2)c(O)c1`: the growth in the assay with HCT-15 colon was 32.6%; in the assay on HT29 colon, 37.7%; in the assay with SNB-75 CNS it was 43.8%; with SNB-19 CNS it was 20.1%; in the assay with U251 CNS, 14.8%; in the assay with PC-3 prostate, 36%. Also, the growth with UACC-62 melanoma was 19.4%; in the assay on LOX IMVI melanoma, 5.58% (active); in the assay with SK-MEL-28 melanoma, 47.9%.
As to `[2H]C([2H])([2H])Oc1c(F)cccc1/C=C/C(=O)/C=C(O)/C=C/c1cccc(F)c1OC([2H])([2H])[2H]`, the growth in the assay with HCT-15 colon is 81.4%; with HT29 colon it was 103%; in the assay with SNB-75 CNS, 114%; with SNB-19 CNS, 94.4%; with U251 CNS, 87.8%; in the assay on PC-3 prostate it was 88.4%. Moreover, the figures for the growth in the assay with UACC-62 melanoma, in the assay on LOX IMVI melanoma and with SK-MEL-28 melanoma were 92%, 85.8% and 98.1%, respectively.
Consider `COC(=O)c1nc(-c2ccccc2)oc1S(=O)(=O)N1CCN(c2ccc(OC)cc2)CC1`, for which the growth is 42.8% in the assay with HCT-15 colon; 43.8% in the assay with HT29 colon; 101% in the assay with SNB-75 CNS; 97.8% in the assay on SNB-19 CNS; 90.8% in the assay on U251 CNS; 63.9% in the assay with PC-3 prostate. In addition, the values for the growth with UACC-62 melanoma, with LOX IMVI melanoma and in the assay with SK-MEL-28 melanoma were 86.8%, 62.9% and 88.3%, respectively.
As for `COc1cccc(C2C3=C(COC3=O)N(CCO)c3cc4c(cc32)OCCO4)c1` (centres undefined), the growth in the assay with HCT-15 colon was 2.89% (active); with HT29 colon, -30.7% (active); with SNB-75 CNS, -14.1% (active); in the assay with SNB-19 CNS, 9.81% (active); in the assay on U251 CNS, 2.46% (active); in the assay with PC-3 prostate it was 20.3%. Moreover, the growth was 24.8% in the assay with UACC-62 melanoma, 22.1% with LOX IMVI melanoma and 38.7% in the assay with SK-MEL-28 melanoma.
On to `CCOC(=O)C#Cc1c(CC(=O)OCC)nnn1[C@H]1O[C@@H](CO)[C@@H]2OC(C)(C)O[C@@H]21`, for which the growth in the assay with HCT-15 colon is -12.8% (active); with HT29 colon, 29.2%; in the assay on SNB-75 CNS, 76.4%; with SNB-19 CNS, 97.7%; with U251 CNS it was 96.9%; with PC-3 prostate, 89.4%. Moreover, the growth was 84.8% in the assay with UACC-62 melanoma, 47.3% with LOX IMVI melanoma and 86.6% in the assay on SK-MEL-28 melanoma.
As for `CN1CCN(Cc2ccc(NC(=O)c3cncc(C#Cc4c(N)ncc5c(F)cccc45)c3)cc2C(F)(F)F)CC1`, the growth in the assay with HCT-15 colon was -83.7% (active); with HT29 colon, -77.1% (active); in the assay on SNB-75 CNS, -81% (active); in the assay on SNB-19 CNS, -97% (active); with U251 CNS it was -88.4% (active); with PC-3 prostate, -69.2% (active). Besides, the growth was -93.3% (active) in the assay on UACC-62 melanoma, -96.1% (active) in the assay on LOX IMVI melanoma and -86.5% (active) in the assay on SK-MEL-28 melanoma.
`CCOC(=O)CCC(=O)P(=O)(O)O`: the growth with HCT-15 colon is 108%; in the assay with HT29 colon, 95.9%; in the assay on SNB-75 CNS, 146%; in the assay with SNB-19 CNS, 92.6%; with U251 CNS it was 102%; with PC-3 prostate, 62.8%. The growth with UACC-62 melanoma was 96.6%; in the assay on LOX IMVI melanoma, 104%; in the assay on SK-MEL-28 melanoma, 93.6%.
Consider `CC1=C(C(=O)OCc2ccccc2)C(c2ccc3c(c2)OCO3)n2c(nc3ccccc32)N1` (centres undefined), for which the growth with HCT-15 colon was 30.4%; in the assay with HT29 colon, 14.4%; in the assay with SNB-75 CNS it was -6.67% (active); in the assay with SNB-19 CNS, 41.6%; in the assay with U251 CNS, 36.3%; in the assay with PC-3 prostate, 41.1%. The growth was 46.2% in the assay with UACC-62 melanoma, 34.6% in the assay on LOX IMVI melanoma and 61.8% with SK-MEL-28 melanoma.
On to `CC(=O)[C@H]1CC[C@]2(C)[C@@H]1CC[C@@H]1[C@@]3(C)C/C(=C/c4cccnc4)C(=O)C(C)(C)[C@@H]3CC[C@]12C`, for which the growth in the assay with HCT-15 colon is 54.4%; in the assay on HT29 colon, 57.1%; in the assay with SNB-75 CNS it was 106%; in the assay on SNB-19 CNS it was 87.1%; in the assay on U251 CNS it was 60.7%; with PC-3 prostate it was 26.9%. Also, the growth is 59.9% in the assay on UACC-62 melanoma, 87.6% in the assay on LOX IMVI melanoma and 94.9% in the assay with SK-MEL-28 melanoma.
As for `CC(C)(C)[C@H](OCc1cn([C@H]2C[C@@H](O)[C@@H](CO)O2)c(=O)[nH]c1=O)c1ccc(C#Cc2ccccc2)cc1[N+](=O)[O-]`, the growth with HCT-15 colon was 69.8%; in the assay with HT29 colon, 62.3%; in the assay with SNB-75 CNS, 67%; in the assay with SNB-19 CNS, 82.4%; in the assay with U251 CNS, 68.9%; in the assay with PC-3 prostate it was 19.3%. The growth in the assay with UACC-62 melanoma was 66.9%; in the assay with LOX IMVI melanoma, 84.7%; in the assay with SK-MEL-28 melanoma, 101%.
Regarding `COc1ccc(-c2cc(-c3ccc(N(C)C)cc3)nc(NC(=O)c3cccnc3)n2)cc1`, the growth in the assay with HCT-15 colon is 95%; in the assay on HT29 colon, 108%; in the assay with SNB-75 CNS, 99%; with SNB-19 CNS, 93.2%; with U251 CNS it was 98.9%; in the assay with PC-3 prostate, 90.3%. The figures for the growth in the assay with UACC-62 melanoma, in the assay with LOX IMVI melanoma and in the assay with SK-MEL-28 melanoma were 95.1%, 97.1% and 106%, respectively.
On to `Cc1nc2ccccc2c(/C=C/c2ccc(Cl)cc2)c1C(=O)/C=C/c1ccccc1`, for which the growth in the assay with HCT-15 colon is -30.3% (active); in the assay on HT29 colon it was -15.7% (active); in the assay on SNB-75 CNS it was 39.7%; with SNB-19 CNS, -16.2% (active); in the assay on U251 CNS it was -74.3% (active); in the assay on PC-3 prostate, 23.3%. The growth is 0.158% (active) in the assay on UACC-62 melanoma and 8.62% (active) in the assay with SK-MEL-28 melanoma.
Consider `CN(C)CC1C(=O)O[C@H]2[C@H]1CC/C(COC(=O)NCc1ccc(Cn3c(=O)sn(CCCI)c3=O)cc1)=C\CC[C@@]1(C)O[C@@H]21` (some centres undefined), for which the growth with HCT-15 colon is 5.27% (active); in the assay on HT29 colon, -80.4% (active); in the assay with SNB-75 CNS, 71.8%; in the assay on SNB-19 CNS, 89.9%; in the assay on U251 CNS it was 84.7%; in the assay on PC-3 prostate, 66.5%. Besides, the values for the growth with UACC-62 melanoma, with LOX IMVI melanoma and with SK-MEL-28 melanoma were 15.9%, -75.8% (active) and -80.3% (active), respectively.
Turning to `C/C(=C(\c1ccc(OCCCN(C)C)cc1)c1ccc(OC(=O)Cc2ccccc2)cc1)c1ccc(Cl)cc1`, the growth in the assay with HCT-15 colon is 45.2%; in the assay with HT29 colon, 4.56% (active); in the assay on SNB-75 CNS it was 77.3%; in the assay on SNB-19 CNS, 89.8%; with U251 CNS, 55%; with PC-3 prostate it was 75.9%. Moreover, the results for the growth with UACC-62 melanoma and in the assay on SK-MEL-28 melanoma were 81.8% and 76.4%, respectively.
As for `C=C(C)[C@@H]1CC[C@]2(COC(=O)c3cccnc3)CC[C@]3(C)[C@H](CC[C@@H]4[C@@]5(C)CCCN(C(=O)c6cccnc6)C(C)(C)[C@@H]5CC[C@]43C)[C@@H]12`, the growth in the assay on HCT-15 colon was 24.9%; in the assay on HT29 colon, 32.3%; with SNB-75 CNS, 53.3%; with SNB-19 CNS it was 47.1%; in the assay on U251 CNS it was 25.6%; in the assay on PC-3 prostate, 14.6%. Besides, the figures for the growth in the assay on UACC-62 melanoma, in the assay with LOX IMVI melanoma and in the assay with SK-MEL-28 melanoma were 28.4%, 21.3% and 51.3%, respectively.
For the molecule `Cc1cccc(C)c1NC(=O)Nc1ccccc1`, the growth is 25.5% in the assay with HCT-15 colon; 27.3% in the assay on HT29 colon; 108% in the assay on SNB-75 CNS; 90.8% in the assay on SNB-19 CNS; 77.4% in the assay on U251 CNS; 70.7% with PC-3 prostate. Moreover, the growth in the assay with UACC-62 melanoma is 71.6%; in the assay with LOX IMVI melanoma, 69.8%; in the assay with SK-MEL-28 melanoma, 108%.
For `COC(=O)c1c(C(=O)OC)c2ccc3c4ncccc4ccc3n2c1C(=O)c1ccc(C)cc1`, the growth is 91.1% with HCT-15 colon; 95.1% in the assay on HT29 colon; 95.2% in the assay on SNB-75 CNS; 98.1% in the assay on SNB-19 CNS; 98.9% with U251 CNS; 86.6% in the assay on PC-3 prostate. Besides, the growth in the assay on UACC-62 melanoma is 84.8%; with LOX IMVI melanoma, 88%; in the assay on SK-MEL-28 melanoma, 95.1%.
Regarding `C/C(=N\NC(=O)c1ccc(C(C)(C)C)cc1)c1ccc(O)cc1O`, the growth in the assay on HCT-15 colon was 16.5%; with HT29 colon it was 25.3%; in the assay with SNB-75 CNS, 54.7%; with SNB-19 CNS, 40.1%; with U251 CNS, 25.2%; in the assay on PC-3 prostate, 33.8%. In addition, the growth was 14.1% in the assay on UACC-62 melanoma, -4.95% (active) with LOX IMVI melanoma and 36.1% with SK-MEL-28 melanoma.
`C=C(C)[C@@H]1CC[C@]2(C#N)CC[C@]3(C)[C@H](CC[C@@H]4[C@@]5(C)CCCNC(C)(C)[C@@H]5CC[C@]43C)[C@@H]12`: the growth in the assay with HCT-15 colon is 23%; in the assay on HT29 colon, 9.37% (active); in the assay with SNB-75 CNS, 83.9%; with SNB-19 CNS it was 78.6%; in the assay with U251 CNS, 16.7%; in the assay with PC-3 prostate, 68.7%. Further, the growth is 88.6% in the assay with UACC-62 melanoma, -44.3% (active) in the assay with LOX IMVI melanoma and 97.3% in the assay on SK-MEL-28 melanoma.
